# Measured values: PubChem BioAssay AID686971 (National Center for Advancing Translational Sciences (NCATS), 2013)
# About 7,500 (2.1%) of roughly 360,000 compounds were called active. Not shown: some 8% with an inconclusive outcome. The list comes from a sample in which actives are over-represented; it also holds similar structures and randomly drawn compounds. A number with no mark means an inactive call. Calls come from the whole dose curve; as a rule, active = well fitted cell-killing curve with a large enough effect; inconclusive = small, poorly fitted or top-dose-only effect, or effect the other way, or another doubt; inactive = no such curve, though single readings can be large or run the other way.
# Assay: qHTS for induction of synthetic lethality in tumor cells producing 2HG: qHTS for the HT-1080-IDH1KD cell line
# Details: HT-1080 IDH1 knockdown viability, ATP luminescence, 48 h; series mostly up to 46.1 µM; activity, negative = toxicity: at the top concentration
# Text: Unbiased genomic sequencing for 22 glioma genomes found recurrent mutation of IDH1 on chromosome 2q33, a gene encoding the cytosolic isoform of IIDH1 associated with the tri-carboxylic acid cycle (TCA) that catalyzes the oxidative decarboxylation of isocitrate, yielding alpha-ketoglutarate and CO2 via NADP+ to NADPH conversion. Subsequent studies confirmed the recurrent IDH mutations in up to 70% of secondary gliomas and in 10% of AML cases. In addition, the somatic mutation of cancer-associated IDH1 is a point mutation resulting in various amino-acid substituents at Arginine132 (IDH1 R132), a key residue found in the enzyme's active site that when mutated, results in the loss-of-function in metabolizing isocitrate but confers a gain-of-function to produce the oncometabolite 2-hydroxyglutarate (2HG). This in effect defines IDH1 as an oncogene and provides an extraordinary opportunity to discover chemical probes against mutant IDH1 that may translate into much needed new therapies for glioma and AML patients.
# This assay aims to perform a synthetic-lethal screen for chemical probes specific for 2HG-producing tumor cells using matched paired cell lines (1) HT-1080-NT fibrosarcoma cell line that overproduces 2HG and (2) HT-1080-IDH1KD cell line which has IDH1 expression knocked-down. Desirable compounds are toxic to the NT fibrosarcoma cell line but not to the IDH1KD cell line. The data in this AID corresponds to the results of the qHTS against the HT-1080 IDH1KD cell line.
# [1] Dang L, Jin S, Su SM. IDH mutations in glioma and acute myeloid leukemia. Trends of Mol Med. 2010; 16(9): 387-97.
# [2] Dang L et al. Cancer-associated IDH1 mutations produce 2-hydroxyglutarate. Nature. 2010; 465(7300):966.
# Molecular Libraries Probe Production Centers Network [MLPCN]
# NIH Chemical Genomics Center [NCGC]
# Assay Submitter (PI): Lenny Dang Ph.D., Agios Pharmaceuticals
# Suspensions of trypsinized HT-1080-IDH1KD cells were dispensed into white, tissue culture-treated, solid 1536-well plates at 5uL/well (750 cells/well final concentration) in RPMI medium supplemented with 5% FBS. Plates were incubated at 37 degrees C for 2 hours, after which 23 nL of compounds or DMSO were delivered to each well using a pin tool. Plates were then incubated at 37 degrees C for an additional 48 hours. CellTiter-Glo viability reagent (Promega) was dispensed into wells (2.5uL/well) and incubated at room temperature for 10 minutes. The plates were measured on a PerkinElmer ViewLux plate reader for luminescent signal (clear filter, 1 sec exp.). DMSO-treated control wells and media-only (no cells) control wells were used to normalize %Activity of identified toxic compounds; DMSO-treated wells corresponded to 0%Activity (100% viability), while media-only controls were used to normalize 100%Activity (0% viability). To minimize variability between cell lines, both HT-1080-NT and HT-1080-IDH1KD lines were dispensed and treated with identical compound series in single batches.
# Concentration-response curves were fitted to the signals arising from the resulting luminescence. The concentration-effect curves were then classified based on curve quality (r2), response magnitude and degree of measured activity, and compounds were subsequently categorized based on their curve class.
# Potency is the fitted concentration of half-maximal effect.
SMILES,"activity, negative = toxicity [%]",Potency
CCCNC(=O)C1(C)CCCN(C(=O)c2cccc(OC(C)=O)c2C)C1 (stereo not given),23.2,
C=CCSc1nsc(NC(=O)Nc2cccc(C(C)=O)c2)n1,,16.4 µM (active)
CN(Cc1ccccc1)C(=O)[C@@H]1CCCN1C(=O)[C@@H]1CCCN1C(=O)c1c(F)cccc1F,2.52,
O=C(Nc1ccncc1)c1ccc(Cl)c([N+](=O)[O-])c1,7.37,
CCOC(=O)[C@]12CCCC=C1N(CCC1=CCCCC1)C(=O)[C@H](CC(=O)N1CCSCC1)C2,-6.14,
Cc1ccc(C(=O)N/N=C/c2cccc3ccccc23)cn1,6.84,
CCOc1cc(-c2cc(-c3ccc(NC(C)=O)cc3)nc(N)c2C#N)ccc1O,-15.5,
CC(=O)NC1=NN(C(C)=O)C(C)(CCS(=O)(=O)c2ccc(Cl)c(Cl)c2)S1 (stereo not given),7.6,
COc1cccc(CN2CCC(C(=O)NC(c3ccc4c(c3)OCO4)c3ccccn3)CC2)c1 (stereo not given),-8.81,
Cc1cccc(NC(=O)c2ccc(S(=O)(=O)N(C)c3ccccc3)cc2)n1,-21.5,
COc1ccc(/C=N/NC(=O)c2ccccc2)cc1OS(=O)(=O)c1ccccc1,,20.6 µM (active)
CCC(C)C(=O)Nc1ccccc1N1CCN(c2ccc(F)cc2)CC1 (stereo not given),-20.9,
O=C(Nc1ccc(C(=O)N2CCOCC2)cc1)Nc1cccc(C(F)(F)F)c1,-0.769,
CCCCN1C(=O)C(CC(=O)NC(c2ccccc2)c2ccccc2)CC(C(=O)N2CCOCC2)=C1C (stereo not given),0.317,
Cc1cccc(N(Cc2ccccc2)C(=O)c2ccccc2F)c1,-0.932,
CCCCNC(=O)C[C@@H]1C[C@@]2(C(=O)OCC)CCC=C2N(Cc2cccc3ccccc23)C1=O,-12.6,
O[C@@H]1C[C@H](c2ccccc2)N(Cc2cccs2)C[C@H]1n1cc(C2CC2)nn1,7.32,
CCCC(=O)N1CCC1(C)C(=O)NCc1ccc(C(C)C)cc1 (stereo not given),19.5,
COc1ccc(/C=N/Nc2ccccc2C(=O)O)cc1,-4.19,
COc1ccc(Nc2ccc3ccccc3c2)cc1,-22.5,
Nc1nc2ncccn2c1-c1ccccc1,23.7,
CC1(C(=O)NCc2ccccc2)CSCC(=O)N1CCCN1CCOCC1 (stereo not given),-9.76,
COC(=O)C1=CN(Cc2ccc(OC)c(OC)c2)C=C(C(=O)OC)C1c1cccs1,-3.11,
Cc1ccc(OCC(=O)Nc2ccc(N3CCN(C(=O)c4ccco4)CC3)cc2)c(C)c1,-11.4,

SMILES,"activity, negative = toxicity [%]",Potency
CCOc1ccc(NC(=O)c2cc(C)nc3ccccc23)cc1,15.6,
Cc1ccc(F)c(S(=O)(=O)NC(=O)C2(C)CCN2C(=O)c2ccco2)c1 (stereo not given),8.94,
Clc1ccc(CN2CCN(/N=C/c3cccnc3)CC2)cc1,3.89,
COc1ccc([C@H]2C[C@@H](n3cc(COC(=O)c4ccccc4)nn3)[C@H](O)CN2C(=O)c2cccs2)cc1,-6.72,
CN(C)C(CNC(=O)c1cc2ccccc2o1)c1ccccc1 (stereo not given),3.28,
CCOc1ccc(C2C(C(=O)NC)=C(C)Nc3nc4ccccc4n32)cc1OC (stereo not given),8.97,
COc1ccc(C(=O)N/N=C2\CCS(=O)(=O)c3ccc(F)cc32)cc1OC,,20.6 µM (active)
COC(=O)[C@]12CCCCC=C1N(Cc1ccco1)C(=O)[C@H](CC(=O)NCCCCc1ccccc1)C2,-14,
Cc1ccccc1C(=O)Nc1ccc(N2CCCCCC2)cc1,,14.6 µM (active)
CC(=O)Nc1ccc(Nc2cc(C)nc(Nc3ccc(NC(C)=O)cc3)n2)cc1,1.27,
O=C(NCc1cccnc1)C(=O)Nc1nc(-c2ccccc2)cs1,,4.61 µM (active)
CCc1nc2c(OCc3ccc(C(=O)OC)cc3)cccn2c1N(C)C(=O)C(C)C,-1.16,
O=C(Nc1ccccc1)c1ccccc1OCc1ccccc1,21,
COc1ccc(C(=O)Nc2ccccc2C(=O)N2CCN(c3ccccc3)CC2)cc1,1.4,
CCC1NC(=O)c2cccnc2-n2c1nc1ccc(C)cc1c2=O (stereo not given),5.21,
CCN(CC)CCCC(C)n1c2nc(=O)[nH]c(=O)c-2nc2cc(Cl)ccc21 (stereo not given),,16.4 µM (active)
O=C(CCCOc1ccc(Cl)cc1Cl)NNC(=O)C1CCC1,-11.3,
COc1ccc(S(=O)(=O)N2CCC(C(=O)NCc3ccco3)CC2)cc1C,5.29,
O=C(NC1=CC(=O)c2ccccc2C1=O)c1ccccc1,,7.31 µM (active)
COc1cccc(-c2nc3nc(C)cc(C)n3c2NC2CCCCC2)c1,7.4,
COc1ccc(-c2n[nH]c(C)c2-c2ccc(OC)c(OC)c2)c(O)c1,,18.4 µM (active)
CCC(=O)c1ccc(N2CCN(C(=O)c3cc([N+](=O)[O-])ccc3F)CC2)c(F)c1,2.7,
Cc1onc(-c2ccccc2Cl)c1C(=O)OCC(=O)c1ccccc1,-18.5,
CC1(C(=O)NS(=O)(=O)c2ccccc2)CCN1C(=O)C1CCCCC1 (stereo not given),25.8,

SMILES,"activity, negative = toxicity [%]",Potency
O=c1cc(CN2CCCCCCC2)c2c(ccc3ccccc32)o1,0.659,
CSc1nc2ccc(NC(=O)c3c(F)cccc3F)cc2s1,-17.3,
CCC(C(=O)Nc1c(C)cccc1C)n1c(-c2cc(C)cs2)nc2ccccc21 (stereo not given),-20.4,
COc1cccc(-c2cc(NC(C)=O)c3ncc(-c4cccc(C(C)=O)c4)n3c2)c1,-20.1,
CC(=O)Nc1cccc(Nc2ccc(C#N)cc2)c1,0.812,
COC(=O)[C@]12CCCCC=C1N(Cc1ccc(Cl)cc1Cl)C(=O)[C@H](CC(=O)NCc1cccc3ccccc13)C2,-28.4,
Nc1nc2cc(Cl)ccc2n1N,8.14,
CC(=N\NC(=O)c1cc(Br)ccc1O)/C(=N/O)C(=O)Nc1ccccc1,,16.4 µM (active)
Cc1ccc(S(=O)(=O)N[C@H](CO)C(C)C)cc1,26.3,
O=Nc1c(O)cc(O)c2ccccc12,4.65,
Cc1ccc(O)c(CNc2nc3ccccc3[nH]2)c1,-0.158,
Cc1ccc2nc(-c3ccncc3)cc(C(=O)Nc3ccc4c(c3)OCCO4)c2c1,,9.2 µM (active)
COc1cc(/C=C/C(=O)Nc2ccc(OC)c(S(=O)(=O)N3CCOCC3)c2)ccc1OCC#N,-27.5,
Nc1ncnc2c1ncn2[C@@H]1O[C@H](CNC(=O)[C@H](N)Cc2cccnc2)[C@@H](O)[C@H]1O,21.4,
Cc1ccccc1-c1nc(NC(C)C)nc2cc(-c3ccccc3)sc12,-18.6,
O=C(C[C@H]1C[C@@H]2c3cc(NC(=O)C4CCC4)ccc3O[C@@H]2[C@H](CO)O1)NC1CCCCC1,10.6,
O=C1/C(=C\c2ccc([N+](=O)[O-])cc2)CS(=O)(=O)C/C1=C/c1ccc([N+](=O)[O-])cc1,,3.66 µM (active)
CCCC(O)(CCC)C(=O)NN(C(=O)CCl)c1cccc(C)c1,,5.17 µM (active)
S=C(Nc1ccc(Br)cc1Cl)NC1CCN(Cc2ccccc2)CC1,,20.6 µM (active)
COc1ccc(NC(=O)CCCOc2ccc(C(C)=O)cc2)cc1S(=O)(=O)N1CCCCC1,-11.2,
CCc1nc2c(OCc3ccc(F)c(F)c3)cccn2c1N(C)C(=O)c1ccco1,0.0356,
O=C1CCC(=O)N1CCC(=O)N(C(=O)NC1CCCCC1)C1CCCCC1,-1.14,
COC(=O)[C@@]1(Cc2ccc(F)cc2)[C@H]2c3cc(C(=O)N4CCCC4)n(C[C@H](O)CO)c3C[C@H]2CN1C(=O)c1ccccc1,3.55,
COc1ccc(S(=O)(=O)/N=C2\C=C(NS(=O)(=O)c3ccccc3)C(=O)c3ccccc32)cc1,,20.6 µM (active)

SMILES,"activity, negative = toxicity [%]",Potency
O=S1(=O)C[C@@H](N2CCN(CCO)CC2)[C@H](COCc2ccccc2)N1,-5.58,
CC(=O)Nc1cc(-c2ccc(N3CCN(C)CC3)cc2)cn2c(-c3cccc(C(=O)N(C)C)c3)cnc12,2.62,
CCOC(=O)N1CCN(C(=O)c2ccccc2N(Cc2ccccc2)S(=O)(=O)c2ccc(OC)cc2)CC1,,3.26 µM (active)
O=C(Cc1ccc(-c2ccccc2)cc1)NC(c1ccccc1)c1ccccc1,-29.4,
CCCC/C=C/c1cccc2nncn12,0.514,
Fc1cnc(N2CCOCC2)nc1NCc1ccccc1,3.11,
O=C(NCc1ccco1)c1cccc(-c2ccc3nncn3c2)c1,0.613,
CCOc1ncccc1C(=O)Nc1ccc2c(c1)OCCO2,-8.79,
COc1ccc(CNC(=O)Cc2ccc(-c3ccccc3)cc2)cc1OC,,14.6 µM (active)
O=C1NC(O)CCN1C1CC(O)C(CO)O1 (stereo not given),7.01,
CC1(C)OC(=O)C2=C(C[C@@H](C3CCCC3)O[C@@H]2c2ccc(Cl)cc2)O1,8.76,
CCc1ccc(OC2(C)CCN(CCOc3ccc(C)cc3)C2)cc1 (stereo not given),0,
CC1(C(=O)NCc2ccc3c(c2)OCO3)CCN1C(=O)Cc1cccs1 (stereo not given),27.3,
Cc1cc(Cl)ccc1C(=O)C1CCCN(C(=O)c2ccc3c(c2)OCO3)C1 (stereo not given),-12,
CC1(C(=O)NS(=O)(=O)c2cccc(F)c2)CCN1C(=O)c1cccc2ccccc12 (stereo not given),1.27,
CCNC(=O)C1(C)CCN(C(=O)c2ccccc2)C1 (stereo not given),4.67,
O=C(Cc1csc(Nc2nc(=S)[nH]c3ccccc23)n1)NCCCN1CCN(c2cccc(Cl)c2)CC1,,20.6 µM (active)
Cc1cccc(S(=O)(=O)N(C)C[C@H]2OCc3cnnn3CCCC(=O)N([C@@H](C)CO)C[C@H]2C)c1,6.99,
CCOC(=O)[C@]12CCCC=C1N(CCC1=CCCCC1)C(=O)[C@H](CC(=O)N1CCOCC1)C2,-6.31,
COc1ccc(COC(=O)NC(C(=O)O)c2ccccc2)cc1 (stereo not given),-4.08,
Cc1cccc(-c2nc(Nc3ccc(O)cc3)c3ccccc3n2)c1,,11.6 µM (active)
COc1ccc([C@H]2N[C@]3(CCCN(CC4CCCCC4)C3=O)[C@H]3C(=O)N(C)C(=O)[C@@H]23)cc1,12,
Cc1cccc(NC(=O)COC(=O)c2ccccc2OCc2cccc(Br)c2)c1,9.94,
